# A number with no mark means an inactive call.
# Tested on: Vero E6 infected with SARS-CoV-2
# Experiment: inhibition of SARS-CoV-2 cytopathic effect; higher = more antiviral protection, active = above 15
# Conditions: 833.33 nM; 48 h
row,SMILES,inhibition of SARS-CoV-2 cytopathic effect [%]
1,Cc1cc(NC(=O)C2=C(O)c3ccccc3S(=O)(=O)N2C)no1 [isoxicam],-2.59
2,CCCCCCOc1nsnc1C1=CCCN(C)C1 [xanomeline],-1.94
3,COc1cc2c(cc1O)CC[C@@H]1[C@@H]2CC[C@]2(C)[C@@H](O)CC[C@@H]12 [2-methoxyestradiol],-1.83
4,Nc1ncnc2c1c(-c1cnc3[nH]ccc3c1)nn2C1CCCC1,-3.88
5,O=C(O)c1cn(C2CC2)c2cc(N3CCNCC3)c(F)cc2c1=O [ciprofloxacin],-0.98
6,FCc1ccc(OCCOc2ccc(Cl)cc2Cl)c(Cl)n1,1.12
7,CC/C=C(\C(=O)N[C@@H]1C(=O)N2C(C(=O)OCOC(=O)C(C)(C)C)=C(COC(N)=O)CS[C@H]12)c1csc(N)n1 [cefcapene-pivoxil],1.69
8,Nc1nc(=O)c2sc(=O)n([C@@H]3O[C@H](CO)[C@@H](O)[C@H]3O)c2[nH]1,1.35
9,COC(=O)/C=C/C(=O)OCCN1C(=O)CCC1=O [diroximel-fumarate],-1.82
10,O=C(O)c1cc2ccccc2s1,-0.45
11,CC(C)Oc1ccc(-c2nn([C@@H](C)c3oc4ccc(F)cc4c(=O)c3-c3cccc(F)c3)c3ncnc(N)c23)cc1F,0.53
12,CC(C)CNc1ccnc(NCc2csc(-c3ccccc3)n2)n1,0.39
13,CCCCCCCC/C=C\CCCCCCCC(=O)N[C@@H](CO)Cc1ccc(O)cc1,1.23
